# Data as given in PubChem BioAssay (EPA / NIEHS).
# Records with an inconclusive call do not appear. Active and inactive are the calls of the source. The calls were made as follows: active = hit-call score of the fitted dose curve at least 0.9, where 1 is the maximum; inconclusive = response in the unintended direction; inactive = score below 0.9.
# Legend:
# [1] = target: D(1A) dopamine receptor (Homo sapiens) (UniProt P21728); assay: NVS_GPCR_hDRD1: NovaScreen (NVS) G Protein-Coupled Receptor Assay for human Dopamine Receptor D1 (DRD1) (AID 2283269)
# Procedure, shortened: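 Extracted HEK293 DRD1 is incubated 1 h with compound and a tritiated or iodinated radioligand, then filtered and counted. Screening runs 25 uM in duplicate with on-plate positive and negative controls.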
# [2] = target: human Thromboxane A2 Receptor (TXA2), TBXA2R (gene 6915) (UniProt P21731); assay: NVS_GPCR_hTXA2: NovaScreen (NVS) G Protein-Coupled Receptor Assay for human Thromboxane A2 Receptor (TXA2) (AID 2283282);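 also: actives reduce bound radioligand signal relative to DMSO baseline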
# Procedure, shortened: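 Cell-free radioligand binding with human platelet-derived receptor; 1 h after dosing, filter-based scintillation counting, loss of signal vs DMSO. Primary screen in duplicate at 25 uM.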
# [3] = target: human Opioid Receptor Mu (Opiate Mu), OPRM1 (gene 4988) (UniProt P35372); assay: NVS_GPCR_hOpiate_mu: NovaScreen (NVS) G Protein-Coupled Receptor Assay for human Opioid Receptor Mu (Opiate Mu) (AID 2283290);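 also: hits lower bound tracer signal versus DMSO meaning displacement of the ligand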
# Procedure, shortened: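 Here, radioligand binding to CHO-extracted receptor was measured after 2.5 h using filter-based scintillation detection. Initial single-concentration screening used 25 uM in duplicate with plate controls; confirmed actives went to concentration-response testing.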
# [4] = target: human Adenosine A2a Receptor (AdoRA2a), ADORA2A (gene 135) (UniProt P29274); assay: NVS_GPCR_hAdoRA2a: NovaScreen (NVS) G Protein-Coupled Receptor Assay for human Adenosine A2a Receptor (AdoRA2a) (AID 2283256)
# Procedure, shortened: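 Radioligand displacement on HEK293-derived membrane protein, cell-free; filter-based scintillation counting 1.5 hours after dosing, loss of signal vs DMSO. Single-point duplicate screen at 25 uM, actives retested in concentration series.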
# [5] = target: Sodium channel protein type 1 subunit alpha (Rattus norvegicus) (UniProt P04774); assay: NVS_IC_rNaCh_site2: NovaScreen (NVS) Ion Channel Assay for rat Sodium Channel, Site 2 (NaCh) (AID 2283322);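 also: hit means loss of radioligand binding signal relative to DMSO so AC50 marks displacement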
# Procedure, shortened: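 Membranes: rat forebrain. Format: competitive radioligand displacement, filter separation, scintillation readout, 1 h exposure. Primary screen in duplicate at 25 uM; actives retested in concentration series.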
# [6] = target: human Neurokinin, NK2 Receptor, TACR2 (gene 6865) (UniProt P21452); assay: NVS_GPCR_hNK2: NovaScreen (NVS) G Protein-Coupled Receptor Assay for human Neurokinin, NK2 Receptor (AID 2283278);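 also: actives reduce bound radioligand signal relative to DMSO baseline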
# Experimental: NVS_GPCR_hNK2 is a biochemical, single-readout assay that uses extracted gene-proteins from CHO in a cell-free assay. Measurements were taken 4 hours after chemical dosing in a 96-well plate.NVS_GPCR_hNK2 is one of one assay component(s) measured or calculated from the NVS_GPCR_hNK2 assay. It is designed to make measurements of radioligand binding, a form of binding reporter, as detected with scintillation counting signals by Filter-based radiodetection technology.Data from the assay component NVS_GPCR_hNK2 was analyzed into 1 assay endpoint. This assay endpoint, NVS_GPCR_hNK2, was analyzed in the positive analysis fitting direction relative to DMSO as the negative control and baseline of activity. […] Furthermore, this assay endpoint can be referred to as a primary readout, because the performed assay has only produced 1 assay endpoint. […]
# Binding assays used specific radioligands (tritiated, iodinated) with non-radioactive competitive displacement ligands in agonist or antagonist protocols (as indicated) and various reference compounds and inhibitors to titrate specific binding to receptors and transporters. Most enzyme assays (CYPs, kinases, phosphatases, proteases, HDACs) used recombinant protein and specific substrates (fluorescence mostly, some colorimetric and radioactive) and inhibitors, followed by a biochemical separation of substrate and product. […]
# [7] = target: Muscarinic acetylcholine receptor M2 (Homo sapiens) (UniProt P08172); assay: NVS_GPCR_hM2: NovaScreen (NVS) G Protein-Coupled Receptor Assay for human Muscarinic, M2 Receptor (AID 2283273)
# Procedure, shortened: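 Radioligand displacement on human M2 receptor membranes from CHO cells, 1 h incubation, filtration with scintillation counting. Primary screen in duplicate at 25 uM; actives retested in concentration series; loss of signal fitted versus DMSO.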
# [8] = target: human Adenosine A1 Receptor (AdoRA1), ADORA1 (gene 134) (UniProt P30542); assay: NVS_GPCR_hAdoRA1: NovaScreen (NVS) G Protein-Coupled Receptor Assay for human Adenosine A1 Receptor (AdoRA1) (AID 2283254)
# Procedure, shortened: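 Each chemical is first tested twice at 25 uM, actives later in dilution series, against a radioligand bound to human cortex membranes; after 1 h, filter-retained counts are compared with DMSO controls, lower signal indicating displacement.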
# [9] = target: rat Thyrotropin Releasing Hormone Receptor (TRH), Trhr (gene 25570) (UniProt Q01717); assay: NVS_GPCR_rTRH: NovaScreen (NVS) G Protein-Coupled Receptor Assay for rat Thyrotropin Releasing Hormone Receptor (TRH) (AID 2283329);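 also: hit means lower bound tracer signal versus DMSO baseline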
# Procedure, shortened: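 Test compounds are screened at 25 uM in duplicate against radioligand binding in rat forebrain membranes, with active pairs followed up over a concentration range. Detection uses filter-based radiodetection after a 4 h exposure.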
# [10] = target: guinea pig Opioid, Kappa 1 Receptor (OpiateK), OPRK1 (gene 100135587) (UniProt P41144); assay: NVS_GPCR_gOpiateK: NovaScreen (NVS) G Protein-Coupled Receptor Assay for guinea pig Opioid, Kappa 1 Receptor (OpiateK) (AID 2283252);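 also: radioligand displacement from kappa opioid receptor in guinea pig cerebellar membranes; active means reduced radioligand binding relative to DMSO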
# Procedure, shortened: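 Guinea pig cerebellar membranes, radioligand displacement with filter-based scintillation counting, 2 h after dosing. Primary screen single concentration 25 uM in duplicate; actives retested in concentration series; loss of binding fitted versus DMSO.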
# Chain of D(1A) dopamine receptor (Homo sapiens) (P21728 whole entry, looked up): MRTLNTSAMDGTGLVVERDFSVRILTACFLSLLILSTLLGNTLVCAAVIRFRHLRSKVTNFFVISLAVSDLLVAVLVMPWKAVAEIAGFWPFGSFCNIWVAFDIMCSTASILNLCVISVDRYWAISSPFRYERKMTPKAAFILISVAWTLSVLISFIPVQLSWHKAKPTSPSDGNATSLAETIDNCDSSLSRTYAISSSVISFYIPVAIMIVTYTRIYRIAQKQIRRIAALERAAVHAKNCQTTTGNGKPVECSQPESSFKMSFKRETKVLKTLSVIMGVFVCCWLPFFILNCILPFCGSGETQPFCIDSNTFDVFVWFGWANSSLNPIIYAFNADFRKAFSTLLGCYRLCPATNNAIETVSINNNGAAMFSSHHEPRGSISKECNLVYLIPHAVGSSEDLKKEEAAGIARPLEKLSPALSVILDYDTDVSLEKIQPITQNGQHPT
# Chain of human Adenosine A2a Receptor (AdoRA2a), ADORA2A (gene 135) (P29274 whole entry, looked up): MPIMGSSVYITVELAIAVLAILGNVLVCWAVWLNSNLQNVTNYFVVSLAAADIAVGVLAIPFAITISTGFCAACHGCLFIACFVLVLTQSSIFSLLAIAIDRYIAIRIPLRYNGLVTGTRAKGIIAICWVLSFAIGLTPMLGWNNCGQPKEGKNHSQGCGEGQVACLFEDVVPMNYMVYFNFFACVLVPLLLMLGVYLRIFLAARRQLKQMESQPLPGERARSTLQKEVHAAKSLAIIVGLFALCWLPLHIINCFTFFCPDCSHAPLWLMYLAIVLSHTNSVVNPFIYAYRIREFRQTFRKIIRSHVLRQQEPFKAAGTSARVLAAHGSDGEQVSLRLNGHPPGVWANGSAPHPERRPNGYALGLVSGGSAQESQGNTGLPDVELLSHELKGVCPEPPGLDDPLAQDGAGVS
# Chain of human Thromboxane A2 Receptor (TXA2), TBXA2R (gene 6915) (P21731 whole entry, looked up): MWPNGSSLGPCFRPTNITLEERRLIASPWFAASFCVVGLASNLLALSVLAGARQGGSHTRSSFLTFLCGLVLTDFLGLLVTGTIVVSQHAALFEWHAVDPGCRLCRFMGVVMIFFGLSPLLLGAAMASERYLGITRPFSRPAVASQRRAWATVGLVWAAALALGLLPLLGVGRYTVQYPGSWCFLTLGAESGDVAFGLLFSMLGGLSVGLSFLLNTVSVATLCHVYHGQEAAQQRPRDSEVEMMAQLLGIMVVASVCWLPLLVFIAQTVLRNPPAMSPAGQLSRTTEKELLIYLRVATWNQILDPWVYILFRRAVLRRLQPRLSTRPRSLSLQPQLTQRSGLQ
# Chain of human Neurokinin, NK2 Receptor, TACR2 (gene 6865) (P21452 whole entry, looked up): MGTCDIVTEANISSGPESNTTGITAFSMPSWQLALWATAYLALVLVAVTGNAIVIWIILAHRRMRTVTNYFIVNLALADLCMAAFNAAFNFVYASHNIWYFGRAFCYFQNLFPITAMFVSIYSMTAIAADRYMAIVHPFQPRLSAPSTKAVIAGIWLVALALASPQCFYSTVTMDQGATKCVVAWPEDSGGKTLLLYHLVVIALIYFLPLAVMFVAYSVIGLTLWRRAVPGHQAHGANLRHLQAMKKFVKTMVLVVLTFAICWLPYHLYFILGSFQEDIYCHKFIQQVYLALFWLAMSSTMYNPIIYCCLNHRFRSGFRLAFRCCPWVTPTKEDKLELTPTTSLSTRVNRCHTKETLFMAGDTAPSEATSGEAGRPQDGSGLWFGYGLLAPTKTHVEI
# Chain of human Opioid Receptor Mu (Opiate Mu), OPRM1 (gene 4988) (P35372 whole entry, looked up): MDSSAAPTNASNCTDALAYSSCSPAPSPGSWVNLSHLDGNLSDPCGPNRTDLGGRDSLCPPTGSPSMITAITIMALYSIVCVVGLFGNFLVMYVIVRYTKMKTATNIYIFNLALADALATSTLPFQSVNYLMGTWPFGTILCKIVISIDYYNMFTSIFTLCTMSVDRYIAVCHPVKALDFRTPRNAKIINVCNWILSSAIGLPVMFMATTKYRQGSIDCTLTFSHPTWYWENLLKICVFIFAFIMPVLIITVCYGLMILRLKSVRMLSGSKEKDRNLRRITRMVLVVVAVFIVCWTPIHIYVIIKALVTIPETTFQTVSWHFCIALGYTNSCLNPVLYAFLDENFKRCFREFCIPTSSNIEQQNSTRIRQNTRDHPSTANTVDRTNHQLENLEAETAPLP
# Chain of Muscarinic acetylcholine receptor M2 (Homo sapiens) (P08172 whole entry, looked up): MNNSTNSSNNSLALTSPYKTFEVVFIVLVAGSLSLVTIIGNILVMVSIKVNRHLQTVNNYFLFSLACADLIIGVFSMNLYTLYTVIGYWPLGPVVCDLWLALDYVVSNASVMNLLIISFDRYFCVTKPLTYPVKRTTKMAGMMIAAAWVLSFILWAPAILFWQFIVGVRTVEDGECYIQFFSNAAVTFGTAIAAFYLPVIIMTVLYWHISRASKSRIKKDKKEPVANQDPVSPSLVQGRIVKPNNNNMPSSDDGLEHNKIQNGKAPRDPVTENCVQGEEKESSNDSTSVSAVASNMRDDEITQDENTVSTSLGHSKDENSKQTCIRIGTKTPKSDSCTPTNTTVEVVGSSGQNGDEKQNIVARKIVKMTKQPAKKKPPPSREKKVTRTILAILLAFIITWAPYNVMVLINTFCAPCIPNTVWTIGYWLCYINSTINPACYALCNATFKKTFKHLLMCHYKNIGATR
# Chain of human Adenosine A1 Receptor (AdoRA1), ADORA1 (gene 134) (P30542 whole entry, looked up): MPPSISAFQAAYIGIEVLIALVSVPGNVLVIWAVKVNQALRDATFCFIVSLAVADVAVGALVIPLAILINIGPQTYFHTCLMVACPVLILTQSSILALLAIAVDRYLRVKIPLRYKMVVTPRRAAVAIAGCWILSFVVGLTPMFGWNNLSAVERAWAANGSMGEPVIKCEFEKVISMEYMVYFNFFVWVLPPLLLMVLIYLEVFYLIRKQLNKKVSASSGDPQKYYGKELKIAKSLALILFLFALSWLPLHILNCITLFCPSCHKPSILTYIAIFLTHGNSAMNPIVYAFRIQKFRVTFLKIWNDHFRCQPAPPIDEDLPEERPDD
# Chain of guinea pig Opioid, Kappa 1 Receptor (OpiateK), OPRK1 (gene 100135587) (P41144 whole entry, looked up): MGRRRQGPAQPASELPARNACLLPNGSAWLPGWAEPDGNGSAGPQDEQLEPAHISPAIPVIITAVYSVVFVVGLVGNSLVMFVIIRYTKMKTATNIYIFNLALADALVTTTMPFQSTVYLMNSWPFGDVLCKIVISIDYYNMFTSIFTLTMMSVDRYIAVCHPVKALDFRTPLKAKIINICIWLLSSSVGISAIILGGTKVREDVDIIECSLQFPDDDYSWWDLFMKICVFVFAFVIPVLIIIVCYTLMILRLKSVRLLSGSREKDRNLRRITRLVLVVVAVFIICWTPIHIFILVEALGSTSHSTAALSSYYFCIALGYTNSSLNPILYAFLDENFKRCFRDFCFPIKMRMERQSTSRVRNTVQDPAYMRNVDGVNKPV
# Chain of rat Thyrotropin Releasing Hormone Receptor (TRH), Trhr (gene 25570) (Q01717 whole entry, looked up): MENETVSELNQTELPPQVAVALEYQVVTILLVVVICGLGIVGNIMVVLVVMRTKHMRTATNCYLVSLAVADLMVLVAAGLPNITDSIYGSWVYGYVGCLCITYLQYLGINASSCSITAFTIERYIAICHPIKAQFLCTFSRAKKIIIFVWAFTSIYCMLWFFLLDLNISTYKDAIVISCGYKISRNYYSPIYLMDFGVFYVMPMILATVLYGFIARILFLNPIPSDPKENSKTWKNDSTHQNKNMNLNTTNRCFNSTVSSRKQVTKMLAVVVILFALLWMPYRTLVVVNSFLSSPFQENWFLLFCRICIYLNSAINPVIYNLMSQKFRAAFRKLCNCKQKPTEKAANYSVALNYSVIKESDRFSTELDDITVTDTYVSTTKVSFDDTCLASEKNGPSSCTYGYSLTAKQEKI
smiles,measurement,setting,value
CCCCC/C=C\C/C=C\CCCCCCCC(=O)OC,AC50,[1],45.1 µM (active)
same,AC50,[2],25 µM (active)
same,AC50,[3],16.9 µM (active)
CCCCCCCCc1ccc(Nc2ccc(CCCCCCCC)cc2)cc1,outcome,[2],inactive
S=C(NC1CCCCC1)NC1CCCCC1,AC50,[2],1.56 µM (active)
COCc1c(C(C)C)nc(C(C)C)c(/C=C/[C@@H](O)C[C@@H](O)CC(=O)O)c1-c1ccc(F)cc1,outcome,[4],inactive
same,AC50,[5],1.81 µM (active)
O=C(Cl)c1cc(C(=O)Cl)cc(C(=O)Cl)c1,AC50,[6],15 µM (active)
C=CC(=O)OCC(Br)CBr (configuration not stated),outcome,[1],inactive
Cc1ccc(N)c([N+](=O)[O-])c1,outcome,[2],inactive
CC(C)c1ccc(C=O)cc1,outcome,[4],inactive
same,outcome,[7],inactive
Cc1ccc(C2OC[C@@H]3OC(c4ccc(C)cc4)O[C@H]([C@H](O)CO)[C@@H]3O2)cc1 (some centres not stated),outcome,[2],inactive
CCC(CC)C(=O)O,outcome,[1],inactive
CCCCCCCCCCCCCCCC[N+](C)(C)CC,AC50,[4],44.2 µM (active)
same,AC50,[1],1.95 µM (active)
same,AC50,[7],0.395 µM (active)
same,AC50,[6],1.78 µM (active)
same,AC50,[3],2.05 µM (active)
same,outcome,[5],inactive
O=C(Nc1ccccc1SSc1ccccc1NC(=O)c1ccccc1)c1ccccc1,AC50,[8],25 µM (active)
CCCCC/C=C\CCC=O,outcome,[9],inactive
C#CC1(O)CC[C@H]2[C@@H]3CCC4=CCCC[C@@H]4[C@H]3CC[C@@]21C (some centres not stated),outcome,[10],inactive
same,outcome,[1],inactive
C=COCCCC,AC50,[2],25 µM (active)
C1=CCCC1,outcome,[4],inactive
same,outcome,[1],inactive
CCCC(C)CCC(C)=O (configuration not stated),outcome,[1],inactive
O=c1c2ccccc2oc2ccccc12,outcome,[4],inactive
CCOC(=O)[C@H](C)O,outcome,[5],inactive
CCOc1nc(F)cc2nc(S(=O)(=O)Nc3c(Cl)cccc3C(=O)OC)nn12,AC50,[1],25 µM (active)
Cn1c(=O)[nH]c2ncn(C)c2c1=O,AC50,[8],25 µM (active)
